From PubChem BioAssay AID449728 (The Scripps Research Institute Molecular Screening Center, 2010)
Among all 330,000 compounds or so, about 900 (0.27%) were called active.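 The calls were made as follows: active = inhibition above the campaign's mean inhibition across all tested compounds plus 3 SD (cut at about 9.9% in these data); inactive = the rest.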 Many of the other results were omitted from the sample, so actives are more common in it than they were.

experiment: E. coli V3065 growth inhibition, primary screen, counter-screen for AddAB inhibitor project, absorbance, OD600 (AID 449728); settings: 18 h, at 11.9 µM, active compounds read high

SMILES	inhibition
C/C(=N/O)c1ccc2ccc3ccccc3c2c1	1.2% (inactive)
O=c1[nH]c(=O)n(-c2ccc(F)cc2)c(O)c1C=NCCN1CCCCC1	-0.49% (inactive)
COCCNC(=O)CN1C2CCC1CC(O)(c1cccnc1)C2 (stereo not given)	-3.36% (inactive)
O=[N+]([O-])c1cnc2ccc3ccccc3c2c1	53.1% (active)
Cc1ccc(-n2c(-c3ccc([N+](=O)[O-])cc3)nc3ccccc3c2=O)cc1	-0.79% (inactive)
